Source: PubChem BioAssay AID1159580 (chemical genetic matrix, 2015)
Where “and” joins values, the source holds several entries; their conditions need not be identical. Equal values may be shown once. Out of some 5,500 compounds screened, about 2,000 (36%) were called active. Not shown: some 18% with an inconclusive outcome. Cut-off read from the data, not from the text of the source: active = normalized growth mostly below about 0.91 (no sharp cut-off); inconclusive = no clear call, values can overlap the other calls; inactive = mostly above about 0.92. Some of the results follow.

Assay: chemical genetic growth profiling, strain panel (AID 1159580);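 note: tested at 20 µM; growth read once vehicle control cultures reached saturation at 30 °C; 1 = growth at the plate median or of vehicle wells; lower values mean less growth of the strain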
Conditions: S. cerevisiae deletion strains, growth OD

Measured: normalized growth

CC(C)=CCCC1(C)C=Cc2c(O)c3c(c(CC=C(C)C)c2O1)OC12C(=CCCC1C(C)(C)O[C@@]2(C/C=C(\C)C(=O)O)C(=O)O)C3=O (stereo partly specified)
inactive: locus YAL021C, strain ccr4, stronger effect = lower value 0.996 | locus YBR021W, strain FUR4, stronger effect = lower value 1.03 | locus YBR171W, strain sec66, stronger effect = lower value 1 | locus YBR279W, strain paf1, stronger effect = lower value 0.933 | locus YCL016C, strain dcc1, stronger effect = lower value 0.92 | locus YCL069W, strain vba3, stronger effect = lower value 0.941 | locus YCR088W, strain abp1, stronger effect = lower value 0.988 | locus YDL005C, strain med2, stronger effect = lower value 1.03 | locus YDL040C, strain nat1, stronger effect = lower value 0.999 | locus YDL185W, strain tfp1, stronger effect = lower value 0.964 | locus YDR001C, strain nth1, stronger effect = lower value 0.999 | locus YDR069C, strain doa4, stronger effect = lower value 0.923 | locus YDR195W, strain ref2 1.12 | locus YDR334W, strain swr1, stronger effect = lower value 0.991 | locus YEL037C, strain rad23, stronger effect = lower value 0.987 | locus YEL061C, strain CIN8 (second series), stronger effect = lower value 0.963 | locus YER016W, strain bim1, stronger effect = lower value 0.957 | locus YER110C, stronger effect = lower value 0.953 | locus YFR010W, strain ubp6, stronger effect = lower value 0.919 | locus YGL078C, strain dbp3, stronger effect = lower value 0.998 | locus YGL167C, strain pmr1, stronger effect = lower value 0.996 | locus YGL227W, strain vid30, stronger effect = lower value 1.04 | locus YGL240W, strain doc1, stronger effect = lower value 0.989 | locus YGR252W, strain gcn5, stronger effect = lower value 0.902 | locus YHR013C, strain ard1, stronger effect = lower value 0.96 | locus YHR079C, strain IRE1 (second series), stronger effect = lower value 0.979 | locus YHR079C, strain IRE1, stronger effect = lower value 0.94 | locus YHR094C, strain hxt1, stronger effect = lower value 0.973 | locus YHR200W, strain rpn10, stronger effect = lower value 0.952 | locus YIL073C, strain SPO22, stronger effect = lower value 0.873 | locus YIL125W, strain kgd1, stronger effect = lower value 0.961 | locus YIR030C, strain dcg1, stronger effect = lower value 0.942 | locus YJL092W, strain hpr5, stronger effect = lower value 0.949 | locus YJL115W, strain asf1, stronger effect = lower value 1.04 | locus YJL129C, strain trk1, stronger effect = lower value 0.973 | locus YJL134W, strain LCB3, stronger effect = lower value 0.929 | locus YJL154C, strain vps35, stronger effect = lower value 1.01 | locus YJL168C, strain set2, stronger effect = lower value 0.971 | locus YJR066W, strain TOR1, stronger effect = lower value 0.909
0.501 (active) and 0.921 (inactive): locus YHR030C, strain SLT2, stronger effect = lower value
active: locus YAL026C, strain drs2, stronger effect = lower value 0.813 | locus YAL030W, strain snc1, stronger effect = lower value 0.915 | locus YBL061C, strain skt5, stronger effect = lower value 0.918 | locus YBR009C, strain hhf1, stronger effect = lower value 0.86 | locus YBR023C, strain chs3, stronger effect = lower value 0.844 | locus YBR229C, strain ROT2, stronger effect = lower value 0.903 | locus YBR231C, strain swc5, stronger effect = lower value 0.861 | locus YCL011C, strain gbp2, stronger effect = lower value 0.887 | locus YCL029C, strain bik1, stronger effect = lower value 0.907 | locus YDL035C, strain GPR1, stronger effect = lower value 0.782 | locus YDL074C, strain BRE1, stronger effect = lower value 0.685 | locus YDL101C, strain DUN1, stronger effect = lower value 0.834 | locus YDL192W, strain arf1, stronger effect = lower value 0.766 | locus YDR101C, strain arx1, stronger effect = lower value 0.869 | locus YDR137W, strain rgp1, stronger effect = lower value 0.498 | locus YDR159W, strain sac3, stronger effect = lower value 0.694 | locus YDR162C, strain NBP2, stronger effect = lower value 0.377 | locus YDR297W, strain sur2, stronger effect = lower value 0.861 | locus YDR318W, strain mcm21, stronger effect = lower value 0.81 | locus YDR335W, strain msn5, stronger effect = lower value 0.881 | locus YDR388W, stronger effect = lower value 0.884 | locus YDR392W, strain spt3, stronger effect = lower value 0.283 | locus YDR502C, strain sam2, stronger effect = lower value 0.864 | locus YEL003W, strain gim4, stronger effect = lower value 0.907 | locus YEL061C, strain CIN8, stronger effect = lower value 0.89 | locus YER015W, strain faa2, stronger effect = lower value 0.84 | locus YER111C, strain swi4, stronger effect = lower value 0.91 | locus YER155C, strain BEM2 (second series), stronger effect = lower value 0.546 | locus YER155C, strain BEM2, stronger effect = lower value 0.879 | locus YER167W, strain BCK2, stronger effect = lower value 0.807 | locus YGL086W, strain mad1, stronger effect = lower value 0.851 | locus YGL173C, strain kem1, stronger effect = lower value 0.701 | locus YGL248W, strain PDE1, stronger effect = lower value 0.792 | locus YGL253W, strain hxk2, stronger effect = lower value 0.85 | locus YGR078C, strain PAC10, stronger effect = lower value 0.753 | locus YGR135W, strain pre9, stronger effect = lower value 0.863 | locus YHR027C, strain rpn1, stronger effect = lower value 0.814 | locus YHR129C, strain ARP1, stronger effect = lower value 0.808 | locus YHR142W, strain chs7, stronger effect = lower value 0.702 | locus YIL066C, strain RNR3, stronger effect = lower value 0.804 | locus YJL095W, strain BCK1 (second series), stronger effect = lower value 0.609 | locus YJL164C, strain tpk1, stronger effect = lower value 0.86 | locus YJL166W, strain qcr8, stronger effect = lower value 0.851 | locus YJL187C, strain SWE1 (second series), stronger effect = lower value 0.789 | locus YJR043C, strain POL32, stronger effect = lower value 0.822
0.263 (active) and 0.923 (inactive): locus YJL095W, strain BCK1, stronger effect = lower value
